# IMPase inh – cell-permeable inhibitors of inositol monophosphatase (IMPase); P97697; CHO-M1 cells, IP1 accumulation, HTRF TR-FRET ratio; inhibition (IP1 accumulation), % at 46.1 µM; 120,000 tested, under 10 active; AID 901; active = well fitted curve in the direction sought with a large enough effect in the signal ratio, not every such curve was filed as active; inconclusive = small, poorly fitted or top-dose-only effect, or a change in a side signal; inactive = no such curve, though single readings can be large or run the other way; the % refers to the signal ratio;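 also: cells stimulated with carbachol in lithium chloride buffer; plate controls were DMSO basal wells for no effect and reference inhibitor wells for full effect; higher means more IMPase inhibition seen as more IP1 and lower FRET ratio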
#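 CHO-M1 cells (CHO stably expressing M1 receptor), compound up to 46 uM final, stimulated with carbachol (50 uM as added) in buffer with 50mM LiCl, pH 7.4, 30 min at 37C. Cytosolic IP1 read by TR-FRET; AC50 from Hill fits.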
# ALOX15B inhib – blocks human 15-lipoxygenase 2 activity; Potency, µM (highest dose often 57.1 µM), for the others: at the top dose activity change, negative = inhibition, actives largely listed as inhibitors; O15296; actives 0.56% (n = 110,000); purified 15hLO-2, xylenol orange hydroperoxide absorbance; AID 881; also: potency is read from the fitted curve at half-maximal effect; nearly all actives have a fitted effect of over 60% in size
# Target sequence (O15296 whole entry, looked up): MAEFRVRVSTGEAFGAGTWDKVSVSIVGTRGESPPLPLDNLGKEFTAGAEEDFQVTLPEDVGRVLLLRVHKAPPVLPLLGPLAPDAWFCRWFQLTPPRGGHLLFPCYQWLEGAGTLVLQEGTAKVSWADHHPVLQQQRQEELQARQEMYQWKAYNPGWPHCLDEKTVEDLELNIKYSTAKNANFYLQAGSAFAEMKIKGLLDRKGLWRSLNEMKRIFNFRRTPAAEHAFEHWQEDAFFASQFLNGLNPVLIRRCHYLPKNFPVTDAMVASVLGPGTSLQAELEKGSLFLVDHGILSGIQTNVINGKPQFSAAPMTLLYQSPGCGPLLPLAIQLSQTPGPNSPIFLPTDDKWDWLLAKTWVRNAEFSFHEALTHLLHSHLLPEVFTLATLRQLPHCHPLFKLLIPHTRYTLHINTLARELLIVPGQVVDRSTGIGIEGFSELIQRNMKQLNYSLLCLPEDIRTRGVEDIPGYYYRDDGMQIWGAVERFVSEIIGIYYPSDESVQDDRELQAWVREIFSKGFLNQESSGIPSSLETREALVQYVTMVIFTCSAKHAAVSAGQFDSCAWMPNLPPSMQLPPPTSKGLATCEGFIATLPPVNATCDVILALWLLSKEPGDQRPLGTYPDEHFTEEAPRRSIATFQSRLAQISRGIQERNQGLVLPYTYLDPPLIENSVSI
#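 Enzyme 50 nM, AA 45 uM, 25 mM Hepes pH 7.5 + 0.01% Triton X-100; cpd preinc 15 min RT, rxn 90 min RT; stop/detect with 200 uM XO + 300 uM Fe(II) in 50 mM H2SO4, 30 min; A573/A405.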
# PNC assembly inh – blocks assembly of the perinucleolar compartment; PC3M PTB-GFP, PNC prevalence imaging, 16 h; hits give low values; activity change (PNC), negative = inhibition, % at 10 µM; actives 3.1% (n = 140,000); AID 2417;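 active = readout at or below -70, meaning at least 70% loss of cells showing the perinucleolar compartment, a nuclear body marking cancer cells; inconclusive = readout between -30 and a set limit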;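 also: plate controls were DMSO wells for no effect and camptothecin positive control wells for full effect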
#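 Compounds are pinned in duplicate onto adhered PC3M cells stably expressing GFP-tagged PTB and incubated 16 h at 37 C. Cells are then fixed, nuclei stained with Hoechst, and PNC-positive cells counted.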
# IMPase Li cell – membrane-permeable IMPase blocker, potentiated with lithium; CHO-M1 cells, IP1 TR-FRET (IP-One), carbachol + lithium; Potency, µM (highest dose often 59.4 µM), for inactives: at the top dose activity, negative = IMPase inhibition, hits mostly inhibitors; actives 0.35% (n = 210,000); AID 1457;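 also: IP1 builds up when IMPase is blocked and the TR-FRET signal falls; potency is read from the fitted curve at half-maximal effect; plate controls were basal vehicle for no effect and high inhibitor control for full effect; nearly all actives have a fitted effect of over 50% in size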
#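 Concentration–response in CHO-M1 cells, lithium-potentiated; 30 min at 37C. IP1 detected by competitive TR-FRET after 10 min lysis at RT. Hill-fitted AC50.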
# HPGD inh – inhibitors of human 15-hydroxyprostaglandin dehydrogenase (HPGD); P15428; purified HPGD, NADH fluorescence kinetic, PGE2 substrate; Potency, µM, without a hit: at the highest dose activity change, negative = inhibition, hits mostly inhibitors; actives 4.3% (n = 150,000); active = well fitted inhibition curve with a large enough effect, not every such curve was filed as active; inconclusive = small, poorly fitted or top-dose-only effect, or another doubt; inactive = no such curve, though single readings can be large or run the other way; also: potency is read from the fitted curve at half-maximal effect
#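 20 nM HPGD preincubated 15 min at room temperature with compound in 50 mM Tris-HCl pH 8, 0.01% Tween 20. Started with 1 mM NAD+ and 30 uM prostaglandin E2; NADH fluorescence (360/450 nm) read 5 times over 30-s intervals, last minus first.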
# ALOX12 inhib – 12-hLO (ALOX12) enzyme inhibition; P18054; purified 12-hLO, xylenol orange hydroperoxide absorbance; Potency, µM (titrated, usually from 57.1 µM), without a hit: at the highest dose activity change, negative = inhibition, most hits filed as inhibitors; actives 0.12% (n = 150,000); AID 1452; also: potency is read from the fitted curve at half-maximal effect; nearly all actives have a fitted effect of over 55% in size
#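 Purified human 12hLO (150 nM final) was preincubated with compounds for 15 min at room temperature in 25 mM Hepes pH 7.0, 0.01% Triton X-100, then reacted with 40 uM arachidonic acid for 30 min. Hydroperoxide was detected with ferrous iron/xylenol orange.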
# * marks the source's active call; other numbers are inactive results; ? = inconclusive; / = no result given; [ ] = remark or other dose. Hits are enriched below; roughly 5.4% of the tested compounds scored in any of these assays. Unless noted, calls follow the shape of the dose curve; as a rule, active = well fitted curve in the direction sought with a large enough effect; inconclusive = small, poorly fitted or top-dose-only effect, or another doubt; inactive = no such curve, though single readings can be large; an effect the other way counts as inactive or inconclusive. Unless noted, % is scaled to controls: 0 for no effect and ±100 for the full control effect.
SMILES,IMPase inh,ALOX15B inhib,PNC assembly inh,IMPase Li cell,HPGD inh,ALOX12 inhib
COc1ccc(COn2c(=O)c(C)[n+]([O-])c3ccccc32)cc1OC,15.6,-6.8%,-111.0*,20.0%[38.3 µM],-10.4%,-4.0%
O=c1[nH]c(=S)[nH]nc1Cc1ccccc1,-5.7,-3.8%,21.1,3.8%[38.3 µM],28.2µM*,-1.7%
Cc1ccc(CN2C(=O)c3oc4ccc(C)cc4c(=O)c3C2c2ccc(O)cc2)cc1 (centres undefined),0.7,/,/,/,/,/
O=C1c2ccccc2C(=O)c2c(O)c(O)cc(O)c21,27.1,-8.3%,/,26.0%,25.1µM*,?
Cc1cc(Br)ccc1OCC(=O)N1CCCCCC1,9.8,-2.1%,12.9,14.2%[38.3 µM],39.8µM*,-1.3%
Cc1noc(C)c1-c1cc(NCc2cccs2)ncn1,/,-2.9%,/,-2.2%,/,/
Cn1c(=O)c(-c2cc(F)cc(F)c2)nc2cnc(Oc3cccc(Cl)c3)nc21,/,-6.3%,/,-0.6%,-29.8%,-6.5%
CCOc1cccc(NC(=O)c2sc3nc(-c4ccc(F)cc4)ccc3c2N)c1,-2.7,/,/,/,/,/
Cc1ccc(C2C=C(c3ccc(F)cc3)Nc3nc(CCCO)nn32)cc1 (centres undefined),-20.1,/,/,/,/,/
CC/C(=N/NC(=O)c1ccc(Br)o1)c1ccc(Cl)cc1,/,/,?,2.9%,-13.7%,-0.2%
CC(=O)c1sc(NC(=O)C(C)C)nc1C,?,-12.4%,29.4,11.2µM*,-4.5%,-3.7%
O=C(O)c1ccc2c(c1)C(=O)N(Cc1ccc3c(c1)OCO3)C2=O,5.4,8.1%,-16.3,-1.1%[38.3 µM],4.47µM*,-7.4%
COc1ccc(CNc2nc(-c3ccccc3OC)nc3ccccc23)c(OC)c1,/,14.3%,/,18.0%,-13.0%,1.1%
Cc1ccnc(NC(=O)c2c(O)c3ccccc3n(C)c2=O)c1,-17.4,-10.2%,-5.5,-24.5%[38.3 µM],-13.0%,-4.2%
Cc1occc1C(=O)Nc1ccc2c(c1)OCCO2,?,-15.5%,-8.7,12.7%[38.3 µM],15.8µM*,-1.1%
CCC(=O)/C=C1/Sc2ccc(OC)cc2N1CC,15.3,-2.5%,2.0,0.4%[38.3 µM],-12.0%,2.7%
CC(C)(N=NC(C)(C)C(=N)N)C(=N)N,/,3.7%[11.4 µM],/,11.1%,-8.4%,-7.7%[11.4 µM]
COc1ccc(-c2nnc(SCc3nnc(-c4ccccc4)o3)n2-c2ccccc2)cc1,-6.8,?,?,-6.0%[38.3 µM],7.94µM*,2.3%
COCc1c(C)cc(C)c(/C=N/O)c1C,7.4,3.7%,32.7,-2.8%[38.3 µM],14.1µM*,4.5%
CC(C)Cc1nnc(NS(=O)(=O)Cc2ccccc2)s1,4.6,1.3%,?,30.3%[38.3 µM],20µM*,3.3%
O=C1c2ccccc2C(=O)c2c(O)ccc(O)c21,/,/,/,2.5%,-8.7%,/
Fc1ccc(C(NCCc2ccc(Cl)cc2)c2nnc(-c3ccccc3Cl)o2)cc1 (centres undefined),-4.3,/,/,/,/,/
COC(=O)[C@H](Cc1ccccc1)NC(=O)[C@]1(C)C[C@H]1[C@H](NC(=O)OCc1ccccc1)c1ccccc1,/,5.6%,/,0.9%,-16.7%,-2.2%
CCc1ccc(OCC(=O)c2c(O)c3ccccc3oc2=O)cc1,/,/,/,1.8%,/,/
CCOC(=O)CNC(=O)CNC(=O)c1ccc(OC)cc1,4.8,0.2%,-12.7,-4.9%[38.3 µM],-8.9%,4.4%
SMILES,IMPase inh,ALOX15B inhib,PNC assembly inh,IMPase Li cell,HPGD inh,ALOX12 inhib
N#Cc1c(-c2ccco2)nc(SCc2ccc(F)cc2)[nH]c1=O,?,-11.7%,-12.6,12.6µM*,10µM*,2.4%
CCCCNC(=O)C1CCCN1C(=O)NC1CCCCC1 (centres undefined),3.6,/,-100.0*,-3.8%,-9.1%,5.4%
O=[N+]([O-])c1ccc(N2CCCCC2)cc1N1CCOCC1,0.8,-10.3%,2.4,-4.7%[38.3 µM],-15.4%,3.5%
CO/N=C1\CN(c2nc3c(cc2F)c(=O)c(C(=O)O)cn3C2CC2)CC1CN (centres undefined),/,0.1%,/,17.1%,-25.0%,3.5%
COc1cc([C@H]2[C@@H]3CCCC[C@]3(O)CCN2CC(=O)Nc2ccc(C)cc2)ccc1O,11.0,3.8%,-100.0*,-1.4%[38.3 µM],4.9%,-11.5%
O=C(CSc1ccc2nnc(-c3ccc(Cl)cc3)n2n1)N1CCc2ccccc21,-1.1,-26.7%,?,34.0%[38.3 µM],14.1µM*,-5.7%
CC(C)c1ccc(S(=O)(=O)c2cc3cc(Br)ccc3oc2=O)cc1,5.4,/,58.3,14.1µM*,-7.4%,4.5%
Cc1cccc(-c2nnc(-c3ccc(N)cc3)o2)c1,-22.4,3.8%,11.2,12.6µM*,?,-0.3%
CCOc1ccc(NC(=O)Cn2nnc(-c3ccccc3NC(=O)CC)n2)cc1,7.1,-14.2%,-84.2*,8.5%[38.3 µM],-13.1%,-1.4%
Cc1cc(S(=O)(=O)NC2CCCCC2)ccc1OCC(=O)NCc1ccccn1,-5.0,12.2%,36.0,49.2%[38.3 µM],15.8µM*,-1.4%
O=C(c1ccc(Cl)cc1)c1ccc(OCC(=O)N2CCOCC2)cc1,-8.0,-2.5%,35.1,35.4%[38.3 µM],28.2µM*,-10.1%
O=C(O)[C@@H]1CCCN[C@H]1C(=O)O,0.9,-3.4%,/,/,/,-2.0%
NC(=NC1C2CC3CC(C2)CC1C3)Nc1ccc(I)cc1 (centres undefined),9.5,26.3%,/,19.5%,-11.2%,-1.8%
CCCCN(CC)CCNC(=O)Cn1cnc2sc(C)c(S(=O)(=O)N3CCOCC3)c2c1=O,-1.6,/,-100.0*,1.9%,-9.6%,-2.9%
Cc1ccc(N2NC(=O)/C(=C/c3ccc(-c4ccc(Cl)c(C(=O)O)c4)o3)C2=O)cc1C,/,/,/,0.9%,/,/
CN(C)c1ccc(NC(=O)Cn2cc3c(n2)CCCC3)cc1,14.7,-7.4%,17.2,44.1%[38.3 µM],-13.2%,-4.1%
CCCCc1ccc(NC(=O)CC(C)=O)cc1,-6.2,0.4%,-126.9*,-0.2%[38.3 µM],-5.2%,-3.0%
c1ccc(C[n+]2csc3ccccc32)cc1,8.4,/,32.1,6.0%[38.3 µM],14.1µM*,-11.0%
Cn1cc(-c2nc3cnc(Oc4ccccc4)nc3n(C)c2=O)c2ccccc21,/,-3.5%,/,7.08µM*,/,/
CCNc1ncc2nc(-c3ccc(OC)cc3)c(=O)n(Cc3cccc(OC)c3)c2n1,/,-0.5%,/,?,?,0.2%
Oc1ccc(/C=N/Nc2ncnc3c2ncn3Cc2ccccc2)cc1O,/,/,-28.7,9.8%,25.1µM*,-13.6%
CCOC(=O)c1[nH]c(C)c(C(=O)OCC(=O)N2CC(=O)Nc3ccccc32)c1C,11.0,/,6.1,7.3%,15.8µM*,-0.3%
Cc1cccc(N(C(=O)Cn2nnc3ccccc32)C(C(=O)NC(C)(C)C)c2ccsc2)c1 (centres undefined),10.4,-2.3%,-94.0*,-4.6%,-4.1%,0.6%

# Bioassay records: PubChem, National Center for Advancing Translational Sciences (NCATS)
